Rows were chosen to be rich in hits. Some 3.7% of all compounds tested hit in one or more screens of this group.
tim23-1 inh: inhibits growth of tim23-1 mutant yeast; hit rate 1.3% among 330,000; AID 463212; S. cerevisiae tim23-1 growth, BacTiter-Glo luminescence, 24 h; inhibition, % at 20 µM;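 active means growth inhibition of the mutant yeast at or above 50%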;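 further: temperature-sensitive mutant grown at 25 °C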
tim10-1 inh: tim10-1 yeast growth inhibition | S. cerevisiae tim10-1 ts strain growth, BacTiter-Glo, 24 h | inhibition, % at 20 µM | hit rate 2.2% among 330,000;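 active means inhibition of at least 40%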;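 further: mutant grown at 25 °C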
PfHsp90 set2: inhibits growth of yeast expressing Plasmodium falciparum Hsp90; inhibition, % at 9.4 µM; hit rate 0.32% among 310,000; S. cerevisiae expressing PfHsp90, BacTiter-Glo ATP, 48 h; yeast lacking PDR1 and PDR3 efflux regulators;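 active means every replicate shows inhibition above about 80%, whatever the replicate mean, limit read from the data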
NLRP3 yeast inh: inhibitors of NALP3 inflammasome in yeast; Yeast reconstituted NLRP3/ASC/caspase-1, beta-gal luminescence, 24 h; inhibition, % at 10 µM; hit rate 0.39% among 330,000; AID 2825;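 active means inhibition of 50% or more; inactive means inhibition below 50%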
TIM10 inh: growth inhibitors of TIM10 yeast strain. hit rate 1.4% among 330,000. inhibition, % at 10 µM. S. cerevisiae TIM10 strain growth, BacTiter-Glo luminescence, 24 h. AID 463195;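 active means inhibition of 40% or more at the single tested concentration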;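 further: wild-type TIM10 isogenic control strain grown at permissive 25 °C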
tim10-1 confirm: confirmation of tim10-1 mutant yeast growth inhibitors. S. cerevisiae tim10-1 ts strain growth, BacTiter-Glo, 24 h. inhibition, % at 20 µM. shares compounds with tim10-1 inh. hit rate 56% among 7,400;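 active means inhibition of yeast growth at or above a set limit in either of two repeat tests at 20 µM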;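 further: tim10-1 mutant grown at permissive 25 °C to find synthetic lethal compounds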
Of the large screens only hits and unclear results are named; the others gave an inactive call (follow-up assays come after a bar, where shown).

COc1ccccc1Nc1nc(C)cc(C)n1	none
Cn1cccc1C(=O)NC(=O)COC(=O)c1ccc(S(C)(=O)=O)c([N+](=O)[O-])c1	tim10-1 inh 40.9 | tim10-1 confirm 32.5
O=C(Nc1ccc(S(=O)(=O)N2CCCCC2)cc1)c1cccnc1Cl	tim10-1 inh 42.2 | tim10-1 confirm inactive
Cc1cc(C)c(S(=O)(=O)N2CCN(c3ccccc3)CC2)c(C)c1	none
CC(C)c1cc(C(C)C)c(S(=O)(=O)N2c3ccccc3[C@@]3(Br)C[C@H]4C(=O)N[C@@H](Cc5ccccc5)C(=O)N4[C@@H]23)c(C(C)C)c1	none (no result: PfHsp90 set2)
C/C(=C\c1ccccc1F)C(=O)c1c(C)cc(C)[nH]c1=O	none
COc1ccc(Cl)cc1NC(=O)CSc1nc(C)cc(C)n1	tim10-1 inh 41 | tim10-1 confirm inactive
O=C1CC(=C2c3ccccc3-c3ccccc32)C(=O)N1CCN1CCN(c2cccc(Cl)c2)CC1	tim10-1 inh 41 | tim10-1 confirm inactive
Cc1ccc(NC(=S)NNC(=O)c2ccccc2OC(F)F)cc1	tim10-1 inh 40.4 | tim10-1 confirm 38.7
COc1ccc(NS(=O)(=O)c2ccc3oc4ccccc4c3c2)cn1	tim10-1 inh 44.3 | tim10-1 confirm 35.7
OCCn1c(C(F)(F)F)nc2ccccc21	none
CC(C)(C)n1nc2c(c1NC(=O)c1cccc(Cl)c1)CS(=O)(=O)C2	none
O=C(Cc1ccccc1Cl)N/N=C/c1cccnc1	none
COc1ccc(Cn2c(/C=C/c3ccccc3)nc3ccccc32)cc1	tim10-1 inh 46 (no result: PfHsp90 set2) | tim10-1 confirm inactive
Cc1ccc(SCCNC(=S)Nc2cc(C)ccc2C)cc1	tim10-1 inh 43 | tim10-1 confirm inactive
N#C/C(=C\c1ccncc1)C(=O)Nc1ccc(C(=O)O)cc1	none
OC1CCCN(c2c3c(nc4cc(-c5cccc(Cl)c5)nn24)CCC3)C1 (centres undefined)	none
C=C1CCC[C@]2(C)C[C@H]3OC(=O)C(CNCCN(C)C)[C@H]3CC12 (some centres undefined)	tim10-1 inh 46 | tim10-1 confirm 44
CCc1ccc2nc3sc(C(=O)N4CCc5ccccc54)c(N)c3cc2c1	none (no result: PfHsp90 set2)
CCCn1c2ccccc2c2cnn(CC(=O)NCCCN3C(C)CCCC3C)c(=O)c21 (centres undefined)	none
C=CCn1c(SCC(=O)NC(=O)c2cccc([N+](=O)[O-])c2)nnc1-c1ccccc1	none
COc1ccc(OC)c(-c2csc(NC(=O)Cc3ccccc3OC)n2)c1	none
COc1ccc(C(=S)N2CCCCCC2)cc1	tim10-1 inh 40 (no result: PfHsp90 set2) | tim10-1 confirm inactive
COc1cccc(C(=O)/C=C/c2ccc(SC)cc2)c1	none (no result: PfHsp90 set2)
CC1=NN(C(N)=S)C(=O)C1N=Nc1ccc(Cl)cc1 (centres undefined)	none
CSCc1ccc(C(=O)NC2CC(C)(C)Cc3c2cnn3-c2ccc(F)cc2)o1 (centres undefined)	tim10-1 inh 40.9 | tim10-1 confirm inactive
C=CCNc1sc(C(=O)c2ccccc2)c(N)c1-c1nc2ccccc2s1	tim10-1 inh 40 (no result: PfHsp90 set2) | tim10-1 confirm inactive
COc1ccc(CNC(=O)CN(C(=O)c2csnn2)c2ccccc2F)cc1	none
O=C(NNC(=S)Nc1cccc(Cl)c1)c1ccccc1OC(F)F	tim10-1 inh 42.7 | tim10-1 confirm inactive
Cc1ccc(NS(=O)(=O)c2ccc(-c3cnc(C4CC4)o3)cc2)cc1	tim10-1 inh 40 | tim10-1 confirm inactive
CC(C)(C)c1ccc(/C=N/NC(=S)NCc2ccccc2)cc1	none
COc1ccc(-c2cc3nc4c(c(N5CCC6(CC5)OCCO6)n3n2)CCC4)cc1	tim10-1 inh 47 | tim10-1 confirm 33
Cc1nn(C(=O)c2ccc3c(c2)OCO3)c(N)c1-c1ccccc1	tim10-1 inh 41 | tim10-1 confirm inactive
O=C1c2ccccc2S(=O)(=O)c2cc(C(=O)N(c3ccccn3)c3ccccn3)ccc21	tim10-1 inh 41 | tim10-1 confirm inactive
COc1cc2ccccc2cc1C(=O)N(CCN(C)C)c1nc2ccc(Br)cc2s1	tim10-1 inh 53.7 | tim10-1 confirm inactive
O=C1CC[C@@H]2C[C@@]3(C[C@@H]4CCN1[C@H]24)Nc1cc([N+](=O)[O-])ccc1NC3=NCc1ccccc1	none (no result: tim23-1 inh, tim10-1 inh, NLRP3 yeast inh, TIM10 inh)
Cc1nc2ccccc2c2oc(C(=O)N3CCN(C(=O)c4ccco4)CC3)cc12	none
C[n+]1c2n(c3ccccc31)N=C(c1ccccc1)CS2	none
CCOC(=O)c1ccc2nc(NC(=O)c3ccco3)sc2c1	tim10-1 inh 41 | tim10-1 confirm inactive
CC(Oc1cccc2cccnc12)C(=O)N/N=C/c1ccccc1 (centres undefined)	none
COc1cc(NC(=O)CSc2nnnn2C2CCCC2)cc(OC)c1	tim10-1 inh 97 | tim10-1 confirm inactive
CCCCC(=O)Nc1nc2ccc(C(=O)OC)cc2s1	tim10-1 inh 46 | tim10-1 confirm inactive
Cc1cc(N2CCCCC2)nc(SCc2ccc(C#N)cc2)n1	tim10-1 inh 47 | tim10-1 confirm inactive
CC1CCc2nc(NC(=O)c3ccco3)sc2C1 (centres undefined)	tim10-1 inh 45 | tim10-1 confirm 31
COCC(=O)N/N=C(\C)CC(=O)NCc1ccco1	none
Cc1ccc(N2C(=O)/C(=C/c3cccnc3)SC2=S)cc1	none
Cc1cc(C)c(S(=O)(=O)N2CCOC2CNC(=O)C(=O)NCCN(C)C)c(C)c1 (centres undefined)	none
COc1ccc(CSCCNC(=S)Nc2ccccc2)cc1Cl	none
CCCCNC(=O)C(=O)Nc1cc2c3c(c1)CCC(=O)N3CCC2	tim10-1 inh 43 | tim10-1 confirm inactive
CCOC(=O)C1CCCCN1C(=O)c1cc2ccc(OC)cc2c2cc(OC)c(OC)cc12 (centres undefined)	none (no result: tim23-1 inh, tim10-1 inh, NLRP3 yeast inh, TIM10 inh)
N#CC1C(C#N)N2CCCN2C1c1ccc(Cl)cc1 (centres undefined)	none
O=[N+]([O-])c1ccccc1S(=O)(=O)N/C(=N/S(=O)(=O)c1ccccc1)c1ccccc1	none
Cc1cccc(N=C2Sc3nc4c(C)c(C)ccc4cc3CN2CCN2CCOCC2)c1	tim10-1 inh 52.8 | tim10-1 confirm 36.6
CCc1ccc(C(=O)NCC2(c3ccccc3)CCOCC2)o1	none (no result: tim23-1 inh, tim10-1 inh, NLRP3 yeast inh, TIM10 inh)
CCCCC(CC)Cn1c(O)c(/C=C2\C=NN=C2c2ccccc2)sc1=S (centres undefined)	none
C/C(=N/Nc1nc(-c2ccc(Cl)cc2)cs1)c1cccs1	tim10-1 inh 45 | tim10-1 confirm inactive
COC(=O)c1cccc(CSc2nc(-c3ccccc3)c(C#N)c(=O)[nH]2)c1	tim10-1 inh 47.4 | tim10-1 confirm inactive
COc1ccc(N2CC(C(=O)O)CC2=O)cc1 (centres undefined)	none
O=C(Nc1ccc(F)cc1F)c1cccc(S(=O)(=O)N2CCCCC2)c1	tim10-1 inh 46.4 (no result: PfHsp90 set2) | tim10-1 confirm inactive
CCOc1ccc(-n2c(C)nc3cc(C(=O)NCc4ccc5c(c4)OCO5)ccc32)cc1	tim10-1 inh 47.2 | tim10-1 confirm 34.6
O=C(c1ccc2ncsc2c1)N1CCN(c2ccccc2Cl)CC1	tim10-1 inh 48.9 | tim10-1 confirm 37.8
COc1ccccc1Nc1cc(C)nc(Nc2ccccc2OC)n1	tim10-1 inh 40.3 | tim10-1 confirm inactive

From PubChem
